The supplement of paper PMC7411640
Where a name gives a salt, the structure may show the parent alone.

These compounds were tested on MDA-MB-468 (assay: phospho-S6 immunofluorescence (DAPI-normalised), per-plate z-score; higher = higher phospho-S6 signal (less pathway suppression)). Conditions: co-treatment: GDC0941 450 nM; 24 h.
Experimental: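 GPCR-targeted compound library (MedChemExpress HY-L006) tested on MDA-MB-468 PTEN-null TNBC cells in 384-well plates at 0.1, 1 or 10 uM, combined with vehicle, GDC0941 450 nM or lapatinib 1 uM, for 24 h. Phospho-S6 (S240/244) immunofluorescence normalised to DAPI and expressed as a per-plate z-score; values are the mean of biological triplicates.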

SMILES | phospho-S6 immunofluorescence (z-score)
O=C(Nc1cccc2c(=O)cc(-c3nnn[nH]3)oc12)c1ccc(OCCCCc2ccccc2)cc1 [Pranlukast] (compound 10 µM) | 0.87
C[C@]12C=CC(=O)C=C1CC[C@@H]1[C@@H]2C(=O)C[C@@]2(C)[C@H]1CC[C@]2(O)C(=O)CO [Prednisone] (compound 10 µM) | 0.55
COc1nc(C)cnc1NS(=O)(=O)c1cccnc1-c1ccc(-c2nnco2)cc1 [Zibotentan] (compound 10 µM) | -2.05
CC(C)(C)NC[C@H](O)COc1nsnc1N1CCOCC1 [(S)-Timolol (Maleate)] (compound 10 µM) | -0.17
CC(C)c1cc(-c2ccc(F)c3ccccc23)nc(N)n1 (compound 10 µM) | -1.03
COc1cc2nc(N3CCN(C(=O)C4CCCO4)CC3)nc(N)c2cc1OC (configuration not stated) [Terazosin (hydrochloride dihydrate)] (compound 10 µM) | 0.82
CN1CC2c3ccccc3Oc3ccc(Cl)cc3C2C1 (configuration not stated) [Asenapine (maleate)] (compound 10 µM) | 0.37
CC[N+](CC)(CC)CCOc1cccc(OCC[N+](CC)(CC)CC)c1OCC[N+](CC)(CC)CC [Gallamine Triethiodide] (compound 10 µM) | 0.5
O=C(O)Cn1c2c(c3cc(F)ccc31)CN(C(=O)c1cccc3ccccc13)CC2 [Setipiprant] (compound 10 µM) | 0.42
Cc1cc(NC(=O)Nc2ccc(N(C)C)cc2)c2cc(F)cc(F)c2n1 (compound 10 µM) | -2.07
COc1ccccc1OCCNCC(O)COc1cccc2[nH]c3ccccc3c12 (configuration not stated) [Carvedilol] (compound 10 µM) | -4.07
CCOc1nc2cccc(C(=O)OC(C)OC(=O)OC3CCCCC3)c2n1Cc1ccc(-c2ccccc2-c2nn[nH]n2)cc1 (configuration not stated) [Candesartan (Cilexetil)] (compound 10 µM) | -1.58
C[C@]12CCC(=O)C=C1CC[C@@H]1[C@@H]2C(=O)C[C@@]2(C)[C@H]1CC[C@]2(O)C(=O)CO [Cortisone] (compound 10 µM) | 0.47
Nc1ccc(/C=C/c2cccc(C(=O)O)n2)cc1 (compound 10 µM) | 0.9
COc1ccc(CCN2CCN(CCCc3ccccc3)CC2)cc1OC [SA4503 (dihydrochloride)] (compound 10 µM) | 0.13
O=C(COc1ccc(C(=O)c2ccccc2)cc1)NC1CCN(Cc2ccccc2)CC1 [AdipoRon] (compound 10 µM) | -4.84
Cc1cc(C(C)(C)C)cc(C)c1CC1=NCCN1 [Xylometazoline (hydrochloride)] (compound 10 µM) | 0.43
CN(C)CC1CCOC1(c1ccccc1)c1ccccc1 (configuration not stated) [AVex-73 hydrochloride] (compound 10 µM) | -0.82
CCC(=O)OCC(=O)[C@@]1(OC(=O)CC)[C@@H](C)C[C@H]2[C@@H]3CCC4=CC(=O)C=C[C@]4(C)[C@@]3(Cl)[C@@H](O)C[C@@]21C [Beclometasone dipropionate] (compound 10 µM) | 0.45

SMILES | phospho-S6 immunofluorescence (z-score)
CCN(CC)Cc1ccc(C(=O)N(CCc2ccccc2OC)[C@@H]2CCNC2)cc1 (compound 10 µM) | 0.19
OC(CCN1CCCCC1)(c1ccccc1)C1CCCCC1 (configuration not stated) [Trihexyphenidyl (hydrochloride)] (compound 10 µM) | -0.3
OCCOCCN1CCN(C(c2ccccc2)c2ccc(Cl)cc2)CC1 (configuration not stated) [Hydroxyzine (dihydrochloride)] (compound 10 µM) | 0.45
CN(C)[C@@H]1CCc2[nH]c3ccc(NC(=O)c4ccc(F)cc4)cc3c2C1 (compound 10 µM) | 0.67
Cc1nc(C(=O)N2CCC[C@H]2Cc2nnc(-c3ccccc3)o2)c(-c2ccccc2F)s1 (compound 10 µM) | 0.95
O=C(O[C@H]1CN2CCC1CC2)N1CCc2ccccc2[C@@H]1c1ccccc1 [Solifenacin (Succinate)] (compound 10 µM) | 1.65
COc1cc2nc(N3CCN(C(=O)c4ccco4)CC3)nc(N)c2cc1OC [Prazosin (hydrochloride)] (compound 10 µM) | 2.1
CN(C)CCc1c[nH]c2ccc(CS(=O)(=O)N3CCCC3)cc12 [Almotriptan (malate)] (compound 10 µM) | 0.95
Cc1ccc(S(=O)(=O)N2CCCC2c2ccc(F)cc2)cc1 (configuration not stated) (compound 10 µM) | -2.47
CCN(CCCCOC(=O)c1ccc(OC)c(OC)c1)C(C)Cc1ccc(OC)cc1 (configuration not stated) [Mebeverine (hydrochloride)] (compound 10 µM) | 0.43
CC(C)[N+]1(C)[C@@H]2CC[C@H]1C[C@@H](OC(=O)C(CO)c1ccccc1)C2 (some centres not stated) [Ipratropium (bromide)] (compound 10 µM) | -0.02
CCCCCCOc1nsnc1C1=CCCN(C)C1 [Xanomeline (oxalate)] (compound 10 µM) | -0.72
O=C1NCC2(CCN(CCc3ccccc3)CC2)O1 [Fenspiride (Hydrochloride)] (compound 10 µM) | 0.59
O=C(c1ccc(F)cc1)C1CCN(CCn2c(=O)[nH]c3ccccc3c2=O)CC1 [Ketanserin (tartrate)] (compound 10 µM) | 0.46
CNS(=O)(=O)Cc1ccc2[nH]cc(CCN(C)C)c2c1 [Sumatriptan (succinate)] (compound 10 µM) | 0.01
C=CCN1CCCC1CNC(=O)c1cc(S(N)(=O)=O)cc(OC)c1OC (configuration not stated) [Veralipride] (compound 10 µM) | -0.02
CC(C)(Cc1ccc2ccccc2c1)NC[C@@H](O)COc1cccc(Cl)c1C#N (compound 10 µM) | -3.37
COc1cc2nc(N(C)CCCNC(=O)C3CCCO3)nc(N)c2cc1OC (configuration not stated) [Alfuzosin] (compound 10 µM) | 0.81
